# Experimental data reported in the antibiotic and cytotoxicity screens of Wong et al. (2023).
# The campaign covered roughly 39,000 compounds. About 3,300 (8.5%) were called active. The sample as a whole holds a higher share of actives than the screen did.
# Tested on: HepG2
# Assay: cytotoxicity call (relative viability < 0.9)
# Settings: 10 µM
row,Structure (SMILES),cytotoxicity call
1,C[C@@H]1CN([C@H](C)CO)C(=O)c2cc(NC(=O)Nc3ccc(F)cc3)ccc2O[C@@H]1CN(C)Cc1ccc(Oc2ccccc2)cc1,active
2,C[C@H]1CN([C@@H](C)CO)C(=O)Cc2cc(NC(=O)C3CC3)ccc2O[C@@H]1CN(C)S(=O)(=O)c1cn(C)cn1,inactive
3,COC(=O)[C@H](Cc1ccc(-n2cc(-c3ccc(C(=O)NO)cc3)nn2)cc1)N1CC2=C[C@H]([C@@H](O)Cc3ccccc3)n3c(=O)n(C)c(=O)n3[C@@H]2[C@@H](C2CC2)O1,inactive
4,C[C@H]1CN([C@@H](C)CO)C(=O)c2cccc(NC(=O)Nc3cccc4ccccc34)c2O[C@H]1CN(C)Cc1ccc2c(c1)OCO2,inactive
5,COCC#Cc1cnc2c(c1)C(=O)N([C@@H](C)CO)C[C@H](C)[C@@H](CN(C)C(=O)Nc1ccccc1OC)O2,inactive
6,COc1ccc(NC(C)=S)cc1C,inactive
7,C[C@H]1CN([C@@H](C)CO)C(=O)Cc2cc(NC(=O)Nc3ccccc3)ccc2O[C@@H]1CN(C)Cc1ccc(C(=O)Nc2ccccc2N)cc1,inactive
8,C[C@@H]1CCCCO[C@@H](CN(C)CC2CCCCC2)[C@@H](C)CN([C@@H](C)CO)C(=O)c2cc(NS(=O)(=O)c3ccccc3)ccc2O1,inactive
9,CC(C)NC(=O)Nc1ccc2c(c1)C(=O)N([C@H](C)CO)C[C@H](C)[C@H](CN(C)C(=O)Nc1cccc3ccccc13)OCCCC[C@H](C)O2,active
10,COc1ccc(S(=O)(=O)Nc2ccc3c(c2)C(=O)N([C@@H](C)CO)C[C@@H](C)[C@@H](CN(C)Cc2ccccc2)OCCCC[C@@H](C)O3)cc1,inactive
11,C[C@H](CO)N1C[C@H](C)[C@@H](CN(C)Cc2ccc(C(=O)O)cc2)Oc2ccc(NC(=O)Nc3cccc4ccccc34)cc2CC1=O,inactive
12,CCOc1ccc(-n2c([C@@H](C)N(Cc3cccnc3)C(=O)Cc3ccc(F)c(C(F)(F)F)c3)nc3ncccc3c2=O)cc1,inactive
13,C[C@@H]1O[C@@H](O[C@H]2[C@H](Oc3cc(O)c(C(=O)CCc4ccc(O)cc4)c(O)c3)O[C@H](CO)[C@@H](O)[C@@H]2O)[C@H](O)[C@H](O)[C@H]1O,inactive
14,C[C@@H]1CN([C@H](C)CO)C(=O)c2cc(NC(=O)NC3CCCCC3)ccc2O[C@@H](C)CCCCO[C@@H]1CN(C)Cc1ccc2c(c1)OCO2,active
15,C[C@@H]1CN([C@H](C)CO)C(=O)c2cc(NC(=O)CCCN(C)C)ccc2O[C@H]1CN(C)Cc1ccc(Oc2ccccc2)cc1,active
16,COc1cccc(S(=O)(=O)N[C@H]2C=C[C@H](CC(=O)NC3CCC3)O[C@@H]2CO)c1,inactive
17,COc1ccc(C#Cc2ccc3c(c2)O[C@@H](CN(C)C(=O)c2ccccn2)[C@H](C)CN([C@@H](C)CO)S3(=O)=O)cc1,inactive
18,O=C1CCC(=O)NCC/C=C/CCN1,inactive
19,C[C@@H]1CN([C@@H](C)CO)C(=O)c2cc(NC(=O)Nc3ccccc3)ccc2O[C@@H](C)CCCCO[C@@H]1CN(C)Cc1ccccc1,inactive
20,C[C@H](CO)N1C[C@H](C)[C@H](CN(C)Cc2ccc(Cl)c(Cl)c2)Oc2ccc(NS(=O)(=O)c3ccccc3)cc2C1=O,inactive
21,CO[C@@H]1CN(C)C(=O)c2ccc(NC(=O)c3ccccc3)cc2OC[C@@H](C)N(C(=O)CN(C)C)C[C@@H]1C,inactive

row,Structure (SMILES),cytotoxicity call
1,O=C(C[C@H]1CC[C@@H]2[C@H](COC[C@@H](O)CN2S(=O)(=O)c2ccc(Cl)cc2)O1)NCCN1CCCC1,inactive
2,COc1ccc(C(N)=S)cn1,inactive
3,COC(=O)C1=C2CC[C@H](CO)NC(=O)N[C@@H](Cc3ccccc3)C(=O)NCc3cn(nn3)C[C@H](Cc3ccccc3)NC(=O)c3oc(c(C(=O)OC)c3C(=O)OC)CC[C@H](CO)NC(=O)N[C@@H](Cc3ccccc3)C(=O)NCc3cn(nn3)C[C@H](Cc3ccccc3)NC(=O)C(=C1C(=O)OC)O2,inactive
4,C[C@H]1CN([C@@H](C)CO)S(=O)(=O)c2ccc(C#Cc3ccncc3)cc2O[C@@H]1CN(C)C(=O)Nc1ccc2c(c1)OCO2,active
5,COc1cc(C(=O)OCCCN2CCCN(CCOC(=O)c3cc(OC)c(OC)c(OC)c3)CC2)cc(OC)c1OC,inactive
6,COc1cccc(-c2ccc3c(c2)O[C@H](CN(C)C(=O)C2CCC2)[C@H](C)CN([C@H](C)CO)S3(=O)=O)c1,inactive
7,COc1ccc(-c2cnc3c(c2)C(=O)N([C@@H](C)CO)C[C@@H](C)[C@H](CN(C)C(=O)Cc2ccccn2)O3)cc1,inactive
8,C#CCN([C@H](/C=C/C1CC1)[C@@H](O)CCn1cc(-c2ccc(C(=O)NO)s2)nn1)[C@@H](Cc1ccccc1)C(=O)OC,inactive
9,O=C(C[C@@H]1CC=CC[C@H](NC(=O)OCC2c3ccccc3-c3ccccc32)C(=O)O[C@@H](c2ccccc2)CNC1=O)N[C@@H](CO)Cc1ccccc1,inactive
10,Cc1noc(C)c1NC(=O)N(C)C[C@H]1Oc2ncc(C#CCC(C)C)cc2C(=O)N([C@@H](C)CO)C[C@@H]1C,inactive
11,CCO[C@H]1OC(C(N)=O)=C[C@@H](C)[C@@H]1CCCO,inactive
12,COc1ccc(S(=O)(=O)Nc2ccc3c(c2)C(=O)N([C@H](C)CO)C[C@@H](C)[C@H](CN(C)C(=O)Nc2cccc4ccccc24)O3)cc1,inactive
13,O=C(C[C@@H]1C=C[C@@H](NS(=O)(=O)c2ccc(F)cc2)[C@@H](CO)O1)NCCN1CCCCC1,inactive
14,C[C@H](CO)N1C[C@H](C)[C@@H](CN(C)Cc2ccc(Oc3ccccc3)cc2)Oc2c(NC(=O)Nc3ccccc3)cccc2C1=O,inactive
15,O=C(CN1CCOCC1)NCC[C@H]1CC[C@@H](NS(=O)(=O)c2ccc(Cl)cc2)[C@@H](CO)O1,inactive
16,CC(C)NC(=O)N(C)C[C@H]1Oc2c(NC(=O)NC3CCCCC3)cccc2C(=O)N([C@@H](C)CO)C[C@H]1C,inactive
17,O=C(N[C@H](c1ccc(F)cc1)c1ccc2ccccc2n1)C1CCN(Cc2ccc3ccccc3n2)CC1,inactive
18,Cl.OC(c1cc(C(F)(F)F)nc2c(C(F)(F)F)cccc12)C1CCCCN1 (stereo unspecified),active
19,C[C@@H]1CN([C@@H](C)CO)C(=O)c2cc(NC(=O)c3ccccc3)ccc2O[C@@H](C)CCCCO[C@@H]1CN(C)CC1CCCCC1,inactive
20,C[C@H](CO)N1C[C@H](C)[C@H](CN(C)Cc2ccc(Oc3ccccc3)cc2)Oc2ccc(NC(=O)CCC(F)(F)F)cc2C1=O,inactive
